Shown are actives, neighbours in structure and some others; about 3.6% of the full set was active somewhere.
AmpC inh no detg: blocks E. coli AmpC beta-lactamase in detergent-free assay; P00811; AmpC nitrocefin hydrolysis, absorbance 480 nm, 0.0001% Triton; Potency, µM (top dose mostly 57.1 µM), inactives show at the highest dose activity change, negative = inhibition, actives largely listed as inhibitors; 0.52% of 330,000 active;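 further: plate controls were no compound for no effect and no enzyme for full effect; nearly all actives have a fitted effect of over 20% in size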
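20 mM phosphate pH 7.0 + 0.01% (detergent screen) or 0.0001% Triton X-100; 5.3 nM AmpC reagent; cpd preinc 15 min RT; nitrocefin (800 uM stock) to start; A480 q20 s × 4 min; Activity was normalised to no-enzyme and no-compound control wells.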
Sm TGR inh: inhibitors of Schistosoma mansoni thioredoxin glutathione reductase. Q962Y6. purified TGR, DTNB reduction, TNB absorbance 405 nm. Potency, µM (highest dose often 114 µM), without a hit: at the highest dose activity change, negative = inhibition, most hits filed as inhibitors. 3% of 360,000 active. AID 485364; further: nearly all actives have a fitted effect of over 60% in size
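TGR 20 nM + NADPH 100 uM (dispensed conc.), cpd preinc 15 min RT; start with NADPH (500 uM addition) then DTNB (15 mM addition). Kinetic TNB absorbance, 405 nm filter. Four-parameter Hill fit across titration.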
AmpC detergent: AmpC beta-lactamase inhibition with detergent present; P00811; 0.041% of 370,000 active; Potency, µM (highest dose often 114 µM), for the others: top-dose activity change, negative = inhibition, most hits filed as inhibitors; AmpC hydrolysis of nitrocefin, absorbance 480 nm, 0.01% Triton;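 further: 0% = no-compound wells and -100% = no-enzyme wells; nearly all actives have a fitted effect of over 25% in size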
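20 mM phosphate pH 7.0 + 0.01% (detergent screen) or 0.0001% Triton X-100; 5.3 nM AmpC reagent; cpd preinc 15 min RT; nitrocefin (800 uM stock) to start; A480 q20 s × 4 min; Activity was normalised to no-enzyme and no-compound control wells.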
Giardia FBPA inh-1: inhibitors of Giardia lamblia fructose-1,6-bisphosphate aldolase. A8B2U2. purified Giardia FBPA. Potency, µM (highest dose often 59.6 µM), for inactives: top-dose activity, negative = inhibition, most hits filed as inhibitors. 0.71% of 290,000 active; further: nearly all actives have a fitted effect of over 55% in size
Target sequence (A8B2U2 whole entry, looked up): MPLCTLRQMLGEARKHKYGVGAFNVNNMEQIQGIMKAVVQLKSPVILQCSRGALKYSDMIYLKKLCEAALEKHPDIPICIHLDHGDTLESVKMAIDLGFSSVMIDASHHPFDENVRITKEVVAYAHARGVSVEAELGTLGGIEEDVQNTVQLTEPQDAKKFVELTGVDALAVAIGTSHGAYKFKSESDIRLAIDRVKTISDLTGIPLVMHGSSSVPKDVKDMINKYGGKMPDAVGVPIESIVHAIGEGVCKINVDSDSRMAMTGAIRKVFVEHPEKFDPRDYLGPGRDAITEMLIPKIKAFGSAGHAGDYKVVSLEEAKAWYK
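Giardia FBPA (40 nM reagent) was preincubated 10 min at RT with compound (up to 57.5 uM final), then substrate plus GAPDH/TPI/NAD/arsenate coupling system with diaphorase/resazurin was added; resorufin fluorescence (525/598 nm) was read after 20 min.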
Giardia growth: Giardia lamblia growth inhibition; AID 2785; Potency, µM (top dose mostly 57.5 µM), for the others: top-dose activity change, negative = inhibition, actives largely listed as inhibitors; Giardia lamblia trophozoite growth inhibition; shares compounds with Giardia FBPA inh-1; 5% of 1,500 active;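 further: trophozoites exposed to compound for 48 h at 37 °C; nearly all actives have a fitted effect of over 70% in size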
Mammalian tox: mammalian cytotoxicity of Giardia aldolase inhibitor hits; shares compounds with Giardia FBPA inh-1; mammalian cell viability counter-screen, qHTS; Potency, µM (titrated, usually from 57.5 µM), without a hit: at the top dose viability change, negative = toxicity, hits mostly inhibitors; 4% of 1,500 active; AID 2786;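 further: Chinese hamster ovary cells used as mammalian cytotoxicity surrogate; viability measured as cellular ATP by luminescence; compound exposure lasted 48 h before reading; nearly all actives have a fitted effect of over 60% in size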
Giardia FBPA inh-2: confirmation of Giardia fructose-bisphosphate aldolase inhibitors | purified Giardia aldolase enzyme activity, qHTS | 5% of 1,500 active | shares compounds with Giardia FBPA inh-1 | Potency, µM (highest dose often 57.5 µM), without a hit: top-dose activity change, negative = inhibition, most hits filed as inhibitors; further: nearly all actives have a fitted effect of over 45% in size
Rabbit aldolase: rabbit FBP aldolase inhibition by Giardia aldolase hits; shares compounds with Giardia FBPA inh-1; Rabbit muscle FBPA enzyme inhibition, selectivity counter-screen; Potency, µM (highest dose often 57.5 µM), without a hit: at the top dose activity, negative = inhibition, actives largely listed as inhibitors; 4% of 1,500 active; AID 2794; further: nearly all actives have a fitted effect of over 60% in size
Target sequence (P00883 whole entry, looked up): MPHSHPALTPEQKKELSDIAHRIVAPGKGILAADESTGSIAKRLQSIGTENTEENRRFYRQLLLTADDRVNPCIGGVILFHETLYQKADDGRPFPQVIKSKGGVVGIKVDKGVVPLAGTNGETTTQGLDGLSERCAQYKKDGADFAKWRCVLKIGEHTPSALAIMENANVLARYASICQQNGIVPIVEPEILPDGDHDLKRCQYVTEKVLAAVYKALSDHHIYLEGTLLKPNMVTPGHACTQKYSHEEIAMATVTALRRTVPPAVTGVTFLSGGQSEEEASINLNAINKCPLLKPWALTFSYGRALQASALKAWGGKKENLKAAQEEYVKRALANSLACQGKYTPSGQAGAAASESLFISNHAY
GAPDH coupling: counter-screen for Giardia aldolase inhibitors: GAPDH coupling enzyme; Potency, µM (top dose mostly 57.5 µM), for the others: top-dose activity change, negative = inhibition, actives largely listed as inhibitors; GAPDH coupling enzyme counterscreen, biochemical, qHTS; shares compounds with Giardia FBPA inh-1; 6% of 1,500 active; AID 2795; further: nearly all actives have a fitted effect of over 55% in size
The depositor's hits bear a star; ? = inconclusive; . = no result given; [ ] = dose if it differs, or a comment. The call rests on the fitted dose curve; in most records, active means well fitted curve in the direction sought with a large enough effect; inconclusive means small, poorly fitted or top-dose-only effect, or another doubt; inactive means no such curve, though single readings can be large; an effect the other way counts as inactive or inconclusive. Unless noted, on the % scale 0 is the no-effect control and ±100 the full control effect; potency means the concentration at half of the fitted maximal effect.

SMILES	AmpC inh no detg	Sm TGR inh	AmpC detergent	Giardia FBPA inh-1	Giardia growth	Mammalian tox	Giardia FBPA inh-2	Rabbit aldolase	GAPDH coupling
CC(=O)NC(=S)Nc1cc(C(F)(F)F)ccc1N1CCOCC1	51%	-27%	-8%	2%	.	.	.	.	.
CN(C)c1ccc(C(=O)Nc2nnc(C3=COCCO3)o2)cc1	-19%	7%	4%	18µM*	?	9%	-10%	-1%	0%
O=Nc1onc(-c2ccc([N+](=O)[O-])cc2)c1NO	-34%	-6%	7%	14µM*	?	1%	-14%	-4%	16%
Cc1cc(C)cc(NC(=O)C(=O)NCC2CCCO2)c1 (stereo unspecified)	19%	.	3%	2%	.	.	.	.	.
COc1ccccc1CN1CCN(Cc2ccco2)CC1	-5%	-20%	-7%	16µM*	-6%[10.4 µM]	0%	4%	3%	8%
CCc1cc2c(SCC(=O)NC3CC3)ncnc2s1	-9%	.	.	.	.	.	.	.	.
CCOC(=O)CN1C(=O)/C(=C2\SC(=S)N(NC(=O)c3cccnc3)C2=O)c2ccccc21	-12%	?	-5%	14µM*	6.3µM*	15%	-24%	-16%	?
N#Cc1ccc(-c2cn3c(n2)SCC3)cc1	-20%	6%	-15%	13%	.	.	.	.	.
O=C(NC(=S)Nc1cccnc1Cl)c1ccc(Cl)cc1	-39%	-25%	3%	13µM*	-21%	-5%	2%	4%	-1%
O=C(CNCc1ccco1)Nc1ccc(N2CCCCCC2)cc1	4%	-4%	-9%	18µM*	?	-8%	-11%	-15%	-12%
C/C(=N\NC(=O)c1ccccc1F)c1cccc(NC(=O)c2ccc(C)cc2)c1	-45%	?	?	-4%	.	.	.	.	.
CCOc1ccc(-n2c(O)c(N=Nc3c(C)n(C)n(-c4ccccc4)c3=O)c(=O)[nH]c2=O)cc1	-21%	9%	-4%	16µM*	?	7%	2%	-14%	-13%
Cc1[nH][nH]c(=O)c1C(c1ccc(Br)cc1)c1c(C)[nH][nH]c1=O	-33%	?	5%	-23%	.	.	.	.	.
O=c1nc(N/N=C/c2ccccn2)cn[nH]1	-16%	30%	5%	0.71µM*	-25%[38.3 µM]	?	8%	-9%	-6%
COc1cc(C)c(NC(=S)NCCCN2CCOCC2)cc1OC	-24%	-6%	2%	-27%	.	.	.	.	.
CSc1ccc(-c2sc(Nc3ccccc3)n[n+]2-c2ccccc2)cc1	-46%	-2%	-18%	25µM*	-28%	-24%	-1%	9%	2%
CCc1ccc(N=C2NC(=O)CC(C(=O)Nc3ccc(OC)cc3)S2)cc1 (stereo unspecified)	.	-1%	3%	.	.	.	.	.	.
COc1ccc(/C=N/NC2=NS(=O)(=O)c3ccccc32)cc1	-15%	-2%	3%	4.5µM*	-7%[10.4 µM]	5%	9%	16%	6%
CSc1nnc(-c2ccccc2)c(-c2ccccc2)n1	-12%	-5%	2%	7%	.	.	.	.	.
C/C(=N/Nc1nc(C)c(C)s1)c1cccc([N+](=O)[O-])c1	-15%	?	?	32µM*	4%[10.4 µM]	-11%	-4%	6%	-11%
CC(C)c1ccc(Nc2ccc(C(=O)O)cc2[N+](=O)[O-])cc1	-20%	-6%	-3%	21%	.	.	.	.	.
CC(=O)N(C)c1ccc(N=Nc2c(C)[nH]n(-c3ccccc3)c2=O)cc1	99%	-2%	-16%	4.5µM*	19%	0%	5%	5%	15%
O=c1[nH]c(=S)c2ncn(-c3ccccc3)c2[nH]1	-12%	?	5%	10µM*	10%	7%	3%	3%	7%
CCC(C)c1ccc(NC(=O)CN(C)CC(=O)Nc2cccc(OC)c2)cc1 (stereo unspecified)	110%	5%	5%	16µM*	?	3%	-7%	-3%	-3%
COc1cccc(CNC(=O)c2ccc3c(c2)nc2n3CCOC2)c1OC	.	4%	3%	.	.	.	.	.	.
SMILES	AmpC inh no detg	Sm TGR inh	AmpC detergent	Giardia FBPA inh-1	Giardia growth	Mammalian tox	Giardia FBPA inh-2	Rabbit aldolase	GAPDH coupling
CC(=O)N1CCC(N(CCN2CCOCC2)C(=S)Nc2ccc(C)cc2)CC1	0%	-26%	-8%	7.1µM*	-19%[38.3 µM]	-13%	2%	12%	5%
COc1cccc(Nc2ccc(N3CCCCC3)cc2)c1OC	-2%	?	7%	.	.	.	.	.	.
COc1cccc(CNC(=O)COC(=O)CCS(=O)(=O)c2ccc(C)cc2)c1	9%	-3%	-1%	.	.	.	.	.	.
O=C(COC(=O)CCC(=O)c1cccs1)NC1CC1	-44%	-12%	-3%	1%	.	.	.	.	.
CCC(=O)NC(c1ccc(C)cc1)c1cc([N+](=O)[O-])c2cccnc2c1O (stereo unspecified)	-24%	-29%	-12%	?	.	.	.	.	.
COc1ccccc1-c1cc(=O)c2cc(O)ccc2o1	.	.	.	0%	.	.	.	.	.
O=C(CSc1n[nH]c(=O)n1-c1cccnc1)Nc1ccccc1Cl	-17%	-17%	-2%	.	.	.	.	.	.
COc1ccc(CNC(=O)CN(C)Cc2ccc(C(C)(C)C)cc2)cc1	86%	-3%	-1%	22µM*	-10%[10.4 µM]	-6%	-5%	-5%	0%
COc1cc(NS(=O)(=O)c2ccc(Cl)cc2)c(C(=O)O)cc1OC	-8%	0%	?	-7%	.	.	.	.	.
Cc1ccccc1-c1nc2ccccc2c(=O)n1/N=C/c1ccccc1[N+](=O)[O-]	-11%	3%	6%	4.5µM*	10µM*	?	?	?	35µM*
O=C(CSc1nc(=O)n(Cc2ccncc2)c2c1CCC2)Nc1ccccc1	.	8%	1%	.	.	.	.	.	.
CN(C)S(=O)(=O)c1cccc(C(=O)NC(=S)N(CCC#N)Cc2cccnc2)c1	-27%	-7%	-7%	5.6µM*	6%[38.3 µM]	-6%	4%	2%	-6%
O=c1[nH]cc(I)cc1I	-20%	2%	4%	10µM*	-28%	13%	-8%	3%	-3%
CCOC(=O)c1ccc(N=Nc2c(C)[nH]n(-c3ccccc3)c2=O)cc1	-16%	0%	?	10µM*	?	9%	1%	1%	9%

Source: PubChem BioAssay
